Data on 35 compounds can be found in paper PMC5540273 (PLoS ONE, 2017).
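Further: KINOMEscan kinase panel screen.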

The first assay relates to T1, SNARK.
T1 construct: gene NUAK2
Conditions: concentration: 1 μM, replicates: in singlicate; n = 1.
Take `O=c1cc(N2CCOCC2)nc2n(Cc3cccc(F)c3)ccn12` [GSK2297430]: the “%Inh” value was determined as 0%.

As to `O=C1NC(=O)C(N2CCc3ccccc32)=C1c1cccc(Cl)c1` [SB-408010], the “%Inh” value is on record as 2%.

As to `Cl.Oc1cccc(Nc2ccnc3cc(-c4ccncc4)ccc23)c1` [GW494601], the “%Inh” value is 12%.

`COc1ccc(COc2cc(-n3cnc4ccccc43)sc2C(N)=O)cc1` [GSK1024304]: the “%Inh” value is recorded as 2%.

For the compound `COc1ccc(Nc2ncc(C#N)c(Nc3ccccc3C(N)=O)n2)cc1N1CCN(C)CC1.Cl` [GSK1558669], the “%Inh” value was 99.8%.

`Cc1cn2c(=O)cc(N3CCOCC3)nc2n1Cc1cccc(Cl)c1Cl` [GSK2334006]: the “%Inh” value came out at 0%.

In the case of `N#Cc1c(N2CCOCC2)sc(-c2ccn[nH]2)c1-c1ccc(Cl)cc1`, the “%Inh” value came out at 5%.

Consider `N#Cc1ccc(-c2cc(-c3c[nH]nc3-c3ccccn3)ccn2)cc1` [GW693028], for which the “%Inh” value is reported as 0%.

Consider `Cc1nnc(-c2ccc3occ(-c4ccc(C(C)O)cc4)c3c2)o1` (stereo not drawn), for which the “%Inh” value is recorded as 2%.

For the compound `Cc1c(Cn2c(C)nn3c(=O)cc(N4CCOC(C)C4)nc23)cccc1C(F)(F)F` (stereo not drawn) [GSK2344444], the “%Inh” value is 0%.

Another assay relates to SNRK. Conditions: concentration: 1 μM, replicates: in singlicate; n = 1.
Turning to `Cc1cccc(-c2nc(-c3ccc(S(C)(=O)=O)cc3)sc2-c2ccncc2)c1`, the “%Inh” value came to 17%.

On to `CN1c2ccc(CNc3ccc(F)cc3)cc2-c2c(cnn2C)S1(=O)=O`, for which the “%Inh” value came out at 0%.

Consider `O=C1Cc2cc(Nc3nc(NCc4cccc(S(=O)(=O)C(F)(F)F)c4)ncc3C(F)(F)F)ccc2N1`, for which the “%Inh” value is recorded as 0%.

As for `COc1cc2c(cc1OC[C@@H](O)CO)ncc1c3ccc(C#N)cc3[nH]c21`, the “%Inh” value worked out at 58%.

As to `COc1ccc(S(=O)(=O)NC2CCN(c3cc(C)nc(Nc4cccc(C#N)c4)n3)CC2)cc1.O=C(O)C(F)(F)F` [GSK1653539], the “%Inh” value is 0%.

Turning to `[2H]C([2H])(c1cccc(C(F)(F)F)c1C)n1ccn2c(=O)nc(N3CCOCC3)cc12` [GSK2336394], the “%Inh” value amounted to 0%.

For `Cc1cccc(-c2nc(Nc3ccc4ncsc4c3)c3ccccc3n2)n1` [GW867588], the “%Inh” value was 0%.

Take `COc1cc2ncn(-c3cc(OCc4sccc4Cl)c(C(N)=O)s3)c2cc1OC` [GSK448459]: the “%Inh” value came to 0%.

As to `CCc1ccnc(/C=C/c2n[nH]c3cc(Sc4ccccc4C(=O)NC)ccc23)c1`, the “%Inh” value was found to be 0%.

Regarding `C[C@@H](Oc1cc(-n2cnc3ccc(NC(=O)NC(C)(C)C)cc32)sc1C(N)=O)c1ccccc1Cl` [GSK346294], the “%Inh” value is 0%.

`COc1cc2c(cc1OCCN1CCN(C)CC1)ncc1c3ccc(C#N)cc3[nH]c21`: the “%Inh” value amounted to 27%.

Regarding `COCCNC(=O)c1ccc(-c2cc(C(=O)NC3CC3)cc(F)c2C)cc1` [GW868318], the “%Inh” value is on record as 16%.

Consider `COc1cc(Nc2nccc(N3CCC(NC(=O)c4cccc(NC(C)=O)c4)C3)n2)cc(OC)c1OC` (stereo not drawn) [GSK1379754], for which the “%Inh” value came to 0%.

In the case of `CN1c2ccc(NCc3ccc(F)cc3)cc2-c2c(cnn2C)S1(=O)=O`, the “%Inh” value is given as 0%.

Regarding `Cc1nnc(-c2ccc3ncc(-c4ccc(S(C)=O)cc4)n3c2)o1` (stereo not drawn), the “%Inh” value stood at 2%.

`O=C(NCCCN1CCOCC1)c1cccc(Nc2nccc(Nc3ccc(Oc4ccccc4)cc3)n2)c1` [GW663929]: the “%Inh” value came to 0%.

With `Cc1cccc(Cn2ccn3c(=O)cc(N4CCOCC4)nc23)c1` [GSK2297542], the “%Inh” value is 0%.

With `Nc1nc(-c2ccc3c(N)n[nH]c3c2)cc(N2CCCC2)n1` [GSK2227430], the “%Inh” value is given as 0%.

Consider `Fc1ccc(-c2ncn(CCCN3CCOCC3)c2-c2cccnc2)cc1` [SB-211743], for which the “%Inh” value is 0%.

As to `O=C(NOCC1CC1)c1ccc(F)c(F)c1Nc1ccc(I)cc1Cl`, the “%Inh” value was 0%.

As to `NS(=O)(=O)c1cccc(-c2ccc3ncc(N4CCOCC4)nc3c2)c1` [GSK1535721], the “%Inh” value is reported as 0%.

`Cn1ccc2ncnc(Oc3ccc(NC(=O)Nc4ccncc4)c(Cl)c3)c21`: the “%Inh” value is given as 0%.

In the case of `NS(=O)(=O)c1cccc(-c2ccc3nccc(-c4cccc(S(N)(=O)=O)c4)c3c2)c1` [GW867253], the “%Inh” value is 0%.

As to `CCc1nc(-c2cccc(C)c2)c(-c2ccnc(NCc3ccccc3)c2)s1`, the “%Inh” value is recorded as 0%.

For `O=C(Nc1cccc(-c2nn3ncccc3c2-c2ccnc(Nc3cccc(C(F)(F)F)c3)n2)c1)c1c(F)cccc1F` [GSK299495], the “%Inh” value stood at 0%.

For `O=c1cc(N2CCOCC2)nc2n(Cc3cccc(F)c3)ccn12` [GSK2297430], the “%Inh” value is 0%.
